Among the data in ChEMBL document CHEMBL1961873, “Compounds: GSK PKIS; Assays: Nanosyn kinase panel” (2012) are inhibition values, retold here.

A word on the inhibition: it is the relative decrease from the control value, in per cent.

The target in experiment [1] is RAC-alpha serine/threonine-protein kinase (Homo sapiens) (UniProt P31749). To be noted: at 0.1 µM.
For experiment [2] the target is unchanged. To be noted: at 1 µM.
Experiment [3] concerns the target RAC-beta serine/threonine-protein kinase (Homo sapiens) (UniProt P31751). To be noted: at 0.1 µM.
For experiment [4] the target is unchanged. To be noted: at 1 µM.
For experiment [5], the target named is RAC-gamma serine/threonine-protein kinase (Homo sapiens) (UniProt Q9Y243). To be noted: at 0.1 µM.
RAC-gamma serine/threonine-protein kinase (Homo sapiens), sequence (Q9Y243 whole entry): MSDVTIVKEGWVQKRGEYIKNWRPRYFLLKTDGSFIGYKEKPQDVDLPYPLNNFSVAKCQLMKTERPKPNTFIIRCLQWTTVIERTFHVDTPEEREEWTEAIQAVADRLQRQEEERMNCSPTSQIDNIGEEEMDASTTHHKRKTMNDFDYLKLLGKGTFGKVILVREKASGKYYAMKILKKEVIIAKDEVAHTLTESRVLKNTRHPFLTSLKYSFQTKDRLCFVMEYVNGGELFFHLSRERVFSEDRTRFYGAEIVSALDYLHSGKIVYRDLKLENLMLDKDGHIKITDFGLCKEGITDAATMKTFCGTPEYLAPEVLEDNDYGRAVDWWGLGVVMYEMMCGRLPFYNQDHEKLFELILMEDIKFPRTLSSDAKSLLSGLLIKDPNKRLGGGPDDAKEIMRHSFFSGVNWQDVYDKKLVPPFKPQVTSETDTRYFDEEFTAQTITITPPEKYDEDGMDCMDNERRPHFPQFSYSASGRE
Experiment [6] has the same target. To be noted: at 1 µM.
Experiment [7] has as its target G protein-coupled receptor kinase 6 (Homo sapiens) (UniProt P43250). To be noted: at 0.1 µM.
The target is the same in experiment [8]. To be noted: at 1 µM.
The target in experiment [9] is T1, Rhodopsin kinase GRK7 (Homo sapiens) (UniProt Q8WTQ7).
T1 sequence (whole entry): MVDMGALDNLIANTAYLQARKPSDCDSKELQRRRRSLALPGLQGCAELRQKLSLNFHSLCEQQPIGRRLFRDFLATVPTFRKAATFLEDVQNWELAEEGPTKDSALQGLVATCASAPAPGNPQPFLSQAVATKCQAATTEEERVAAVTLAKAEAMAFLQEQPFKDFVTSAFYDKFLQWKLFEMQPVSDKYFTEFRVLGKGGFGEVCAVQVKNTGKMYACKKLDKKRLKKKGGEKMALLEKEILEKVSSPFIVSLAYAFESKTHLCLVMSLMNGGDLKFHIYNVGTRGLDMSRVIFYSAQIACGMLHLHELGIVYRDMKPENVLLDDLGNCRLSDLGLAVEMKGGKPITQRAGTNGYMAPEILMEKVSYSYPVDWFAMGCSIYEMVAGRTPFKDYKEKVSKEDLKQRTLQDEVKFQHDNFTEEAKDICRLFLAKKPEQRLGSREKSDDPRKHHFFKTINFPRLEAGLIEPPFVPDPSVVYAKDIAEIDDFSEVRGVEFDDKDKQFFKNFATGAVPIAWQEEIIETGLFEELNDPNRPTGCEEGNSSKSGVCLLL
To be noted: at 0.1 µM.

The target of experiment [10] is T1, Rhodopsin kinase GRK7 (Homo sapiens). To be noted: at 1 µM.
For experiment [11], the target named is Serine/threonine-protein kinase MRCK alpha (Homo sapiens) (UniProt Q5VT25). To be noted: at 0.1 µM.
Serine/threonine-protein kinase MRCK alpha (Homo sapiens), sequence (Q5VT25 whole entry): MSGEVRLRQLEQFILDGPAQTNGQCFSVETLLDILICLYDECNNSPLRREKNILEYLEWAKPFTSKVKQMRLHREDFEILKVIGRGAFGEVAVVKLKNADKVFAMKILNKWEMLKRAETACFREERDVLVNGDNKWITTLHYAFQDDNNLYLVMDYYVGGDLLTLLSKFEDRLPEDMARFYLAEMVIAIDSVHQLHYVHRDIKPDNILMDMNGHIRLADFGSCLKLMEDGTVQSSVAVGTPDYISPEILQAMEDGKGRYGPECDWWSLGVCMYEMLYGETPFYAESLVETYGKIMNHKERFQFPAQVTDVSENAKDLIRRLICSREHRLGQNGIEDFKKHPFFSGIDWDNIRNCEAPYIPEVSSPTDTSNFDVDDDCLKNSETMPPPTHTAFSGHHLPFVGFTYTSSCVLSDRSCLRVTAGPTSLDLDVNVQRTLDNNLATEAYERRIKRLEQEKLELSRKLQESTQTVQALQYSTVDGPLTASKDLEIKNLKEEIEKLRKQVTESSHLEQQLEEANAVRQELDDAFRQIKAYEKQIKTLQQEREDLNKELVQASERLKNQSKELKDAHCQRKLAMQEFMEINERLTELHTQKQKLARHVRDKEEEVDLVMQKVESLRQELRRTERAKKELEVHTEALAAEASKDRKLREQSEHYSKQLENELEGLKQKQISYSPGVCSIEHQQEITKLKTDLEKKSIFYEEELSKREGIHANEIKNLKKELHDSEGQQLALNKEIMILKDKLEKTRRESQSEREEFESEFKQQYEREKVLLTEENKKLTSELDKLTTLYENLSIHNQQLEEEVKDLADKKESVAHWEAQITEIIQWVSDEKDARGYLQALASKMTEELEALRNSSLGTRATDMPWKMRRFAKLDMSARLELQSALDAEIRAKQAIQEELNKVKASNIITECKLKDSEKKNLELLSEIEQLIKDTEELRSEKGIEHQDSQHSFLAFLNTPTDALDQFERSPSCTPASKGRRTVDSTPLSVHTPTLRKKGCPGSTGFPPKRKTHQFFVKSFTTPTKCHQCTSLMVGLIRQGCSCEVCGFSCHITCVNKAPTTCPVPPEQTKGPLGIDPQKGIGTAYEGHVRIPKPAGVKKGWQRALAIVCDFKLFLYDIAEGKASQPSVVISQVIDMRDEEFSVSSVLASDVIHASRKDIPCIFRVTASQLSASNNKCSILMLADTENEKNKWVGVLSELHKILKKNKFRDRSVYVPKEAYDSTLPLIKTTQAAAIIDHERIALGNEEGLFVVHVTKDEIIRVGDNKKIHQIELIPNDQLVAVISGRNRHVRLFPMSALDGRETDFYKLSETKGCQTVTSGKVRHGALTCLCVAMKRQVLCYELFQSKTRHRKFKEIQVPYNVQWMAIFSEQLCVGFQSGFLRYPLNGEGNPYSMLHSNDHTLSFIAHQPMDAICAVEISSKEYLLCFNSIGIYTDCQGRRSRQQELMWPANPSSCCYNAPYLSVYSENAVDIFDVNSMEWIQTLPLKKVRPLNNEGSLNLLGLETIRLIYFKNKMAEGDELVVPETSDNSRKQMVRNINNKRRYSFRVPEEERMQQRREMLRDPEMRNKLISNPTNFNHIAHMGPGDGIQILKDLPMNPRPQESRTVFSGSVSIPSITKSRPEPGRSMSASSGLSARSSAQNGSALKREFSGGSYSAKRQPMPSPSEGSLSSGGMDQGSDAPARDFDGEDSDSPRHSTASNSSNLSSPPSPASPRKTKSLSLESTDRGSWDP
Experiment [12] has the same target. To be noted: at 1 µM.
In experiment [13] the target is Serine/threonine-protein kinase MRCK beta (Homo sapiens) (UniProt Q9Y5S2). To be noted: at 0.1 µM.
Experiment [14] shares this target. To be noted: at 1 µM.
For experiment [15], the target named is Ribosomal protein S6 kinase alpha-5 (Homo sapiens) (UniProt O75582). To be noted: at 0.1 µM.
Ribosomal protein S6 kinase alpha-5 (Homo sapiens), sequence (O75582 whole entry, looked up): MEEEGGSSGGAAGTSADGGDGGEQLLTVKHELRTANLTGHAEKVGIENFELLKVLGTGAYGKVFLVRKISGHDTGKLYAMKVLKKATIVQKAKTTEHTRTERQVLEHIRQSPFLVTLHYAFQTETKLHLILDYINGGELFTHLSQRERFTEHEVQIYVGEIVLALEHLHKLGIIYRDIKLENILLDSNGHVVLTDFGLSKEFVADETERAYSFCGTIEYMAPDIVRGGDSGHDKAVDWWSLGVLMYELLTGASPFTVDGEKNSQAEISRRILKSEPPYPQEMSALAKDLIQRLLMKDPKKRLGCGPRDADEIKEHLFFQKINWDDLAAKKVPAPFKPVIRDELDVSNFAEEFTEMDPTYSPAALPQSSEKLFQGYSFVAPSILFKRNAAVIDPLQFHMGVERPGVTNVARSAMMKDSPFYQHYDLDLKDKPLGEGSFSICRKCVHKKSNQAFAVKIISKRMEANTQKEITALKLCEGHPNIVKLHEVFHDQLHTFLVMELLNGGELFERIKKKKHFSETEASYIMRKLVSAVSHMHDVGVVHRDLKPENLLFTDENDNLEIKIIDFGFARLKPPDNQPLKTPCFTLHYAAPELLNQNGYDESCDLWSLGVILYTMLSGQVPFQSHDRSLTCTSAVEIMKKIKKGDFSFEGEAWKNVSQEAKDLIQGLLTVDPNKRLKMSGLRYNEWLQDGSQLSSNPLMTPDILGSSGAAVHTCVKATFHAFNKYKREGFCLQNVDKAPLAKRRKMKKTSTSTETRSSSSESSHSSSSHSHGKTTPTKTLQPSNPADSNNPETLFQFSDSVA
For experiment [16] the target is unchanged. To be noted: at 1 µM.
Experiment [17] concerns the target Ribosomal protein S6 kinase alpha-4 (Homo sapiens) (UniProt O75676). To be noted: at 0.1 µM.
Experiment [18] has the same target. To be noted: at 1 µM.
Experiment [19] concerns the target Ribosomal protein S6 kinase beta-1 (Homo sapiens) (UniProt P23443). To be noted: at 0.1 µM.
Experiment [20] has the same target. To be noted: at 1 µM.

Each structure is given as a SMILES string.

RAC-alpha serine/threonine-protein kinase (Homo sapiens), sequence (P31749 whole entry): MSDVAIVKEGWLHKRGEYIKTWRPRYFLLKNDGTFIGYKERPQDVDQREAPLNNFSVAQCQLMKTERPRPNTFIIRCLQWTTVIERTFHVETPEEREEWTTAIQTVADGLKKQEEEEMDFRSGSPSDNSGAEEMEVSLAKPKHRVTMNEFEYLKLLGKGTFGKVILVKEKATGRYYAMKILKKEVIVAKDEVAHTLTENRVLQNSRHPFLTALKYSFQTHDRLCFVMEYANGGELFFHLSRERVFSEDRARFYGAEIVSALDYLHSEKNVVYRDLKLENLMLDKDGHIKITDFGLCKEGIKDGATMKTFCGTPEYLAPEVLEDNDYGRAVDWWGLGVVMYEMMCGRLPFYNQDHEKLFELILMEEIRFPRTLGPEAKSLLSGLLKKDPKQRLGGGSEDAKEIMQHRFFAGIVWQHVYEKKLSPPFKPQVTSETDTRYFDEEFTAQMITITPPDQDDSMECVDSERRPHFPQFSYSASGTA
G protein-coupled receptor kinase 6 (Homo sapiens), sequence (P43250 whole entry, looked up): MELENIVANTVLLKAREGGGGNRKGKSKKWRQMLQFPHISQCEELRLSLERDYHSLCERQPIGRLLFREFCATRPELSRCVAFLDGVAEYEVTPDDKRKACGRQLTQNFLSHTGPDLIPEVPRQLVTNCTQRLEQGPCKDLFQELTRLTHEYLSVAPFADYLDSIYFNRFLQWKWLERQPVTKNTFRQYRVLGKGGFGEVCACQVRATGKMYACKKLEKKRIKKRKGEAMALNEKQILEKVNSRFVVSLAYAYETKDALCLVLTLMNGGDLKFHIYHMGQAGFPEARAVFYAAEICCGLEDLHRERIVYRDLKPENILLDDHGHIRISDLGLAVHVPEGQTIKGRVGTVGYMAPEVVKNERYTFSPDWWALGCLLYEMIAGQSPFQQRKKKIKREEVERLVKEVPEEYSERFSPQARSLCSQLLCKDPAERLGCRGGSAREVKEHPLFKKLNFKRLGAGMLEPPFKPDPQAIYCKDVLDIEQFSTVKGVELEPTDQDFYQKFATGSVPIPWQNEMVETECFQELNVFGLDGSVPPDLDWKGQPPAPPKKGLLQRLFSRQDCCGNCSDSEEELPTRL
Ribosomal protein S6 kinase alpha-4 (Homo sapiens), sequence (O75676 whole entry, looked up): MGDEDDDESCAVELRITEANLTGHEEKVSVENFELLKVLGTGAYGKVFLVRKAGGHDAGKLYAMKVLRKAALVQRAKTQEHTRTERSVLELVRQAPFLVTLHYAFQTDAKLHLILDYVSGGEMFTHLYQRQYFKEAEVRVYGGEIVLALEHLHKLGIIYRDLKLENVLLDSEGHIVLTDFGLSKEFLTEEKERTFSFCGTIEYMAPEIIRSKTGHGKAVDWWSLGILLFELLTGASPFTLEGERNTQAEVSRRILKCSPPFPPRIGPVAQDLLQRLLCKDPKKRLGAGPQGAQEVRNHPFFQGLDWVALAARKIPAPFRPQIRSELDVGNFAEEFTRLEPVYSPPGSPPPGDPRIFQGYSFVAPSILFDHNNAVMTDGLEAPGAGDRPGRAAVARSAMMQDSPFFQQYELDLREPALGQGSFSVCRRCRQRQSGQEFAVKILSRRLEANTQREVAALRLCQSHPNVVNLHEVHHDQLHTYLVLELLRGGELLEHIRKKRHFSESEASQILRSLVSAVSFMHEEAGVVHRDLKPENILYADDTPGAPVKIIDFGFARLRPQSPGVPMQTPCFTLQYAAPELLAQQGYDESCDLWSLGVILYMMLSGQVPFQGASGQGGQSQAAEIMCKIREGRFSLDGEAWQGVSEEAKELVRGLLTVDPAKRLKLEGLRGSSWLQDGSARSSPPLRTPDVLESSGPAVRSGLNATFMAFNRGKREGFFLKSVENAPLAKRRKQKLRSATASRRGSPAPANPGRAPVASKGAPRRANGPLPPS

`CCC(=O)Nc1ccc(C)c(-c2ccc(C(=O)NCC3CC3)cc2)c1`: the inhibition in experiment [1] came to 0.29%; in experiment [2], 0.52%; in experiment [3], 2.4%; in [4] it was 1.7%; in experiment [5] it was 0.86%; in experiment [6] it was 2.4%. In addition, the inhibition was 4.21% in experiment [7]; 3.82% in [8]; 8.7% in experiment [9]; 1.14% in experiment [10]; 0% in experiment [11]; 1.8% in experiment [12]. The inhibition is -0.7% in [13]; 0.23% in experiment [14]; 0.17% in experiment [15]; -0.98% in experiment [16]; 1.96% in experiment [17]; 2.63% in experiment [18]. Also, the inhibition was found to be 0.91% in experiment [19] and 1.77% in experiment [20].

Take `C[C@@H](Oc1cc(-n2cnc3ccc(OC4CCN(C)CC4)cc32)sc1C(N)=O)c1ccccc1Cl`: the inhibition in experiment [1] is -2.97%; in experiment [2], -3.84%; in experiment [3], -4.17%; in [4], -2.31%; in experiment [5] it was -2.91%; in [6], -1.57%. The inhibition in experiment [7] amounted to 4.79%; in experiment [8], 6.21%; in experiment [9], 10.7%; in experiment [10], 3.62%; in [11] it was 0.03%; in experiment [12], 5.65%. Besides, the inhibition in [13] was 0.19%; in [14], 2.98%; in [15], 2.31%; in experiment [16], 1.66%; in [17] it was 2.84%; in experiment [18], 5.67%. In addition, the inhibition in [19] came out at 1.64%; in experiment [20] it was 5.01%.

On to `CCS(=O)(=O)c1ccc(OC)c(Nc2ncc(-c3ccccc3Cl)o2)c1`, for which the inhibition was 0.85% in experiment [1]; 0.46% in experiment [2]; 0.22% in experiment [3]; 0.16% in [4]; 0.76% in experiment [5]; 0.93% in [6]. The inhibition is 2.4% in experiment [7]; -0.11% in experiment [8]; -1.21% in experiment [9]; -6.79% in experiment [10]; -0.23% in experiment [11]; 1.6% in experiment [12]. Further, the inhibition is -0.41% in [13]; 0.3% in experiment [14]; 0.87% in experiment [15]; 3.53% in experiment [16]; 0.38% in [17]; 1.77% in experiment [18]. For the same compound, the inhibition in experiment [19] was 0.04%; in experiment [20] it was 2.73%.

Take `NC(=O)c1ccc(Oc2nccc(-c3c(-c4ccc(F)cc4)ncn3C3CCNCC3)n2)cc1`: the inhibition in [1] worked out at 1.54%; in experiment [2], 3.25%; in experiment [3], 2.45%; in experiment [4], 1.86%; in [5], 3.04%; in [6], 7.31%. Moreover, the inhibition is 4.21% in experiment [7]; 7.44% in [8]; -1.91% in experiment [9]; 2.41% in experiment [10]; 5.74% in experiment [11]; 5.95% in experiment [12]. Besides, the inhibition was 1.2% in experiment [13]; 2.3% in experiment [14]; -2.57% in experiment [15]; -1.95% in experiment [16]; 3.42% in [17]; 5.79% in experiment [18]. Besides, the inhibition in [19] is 3.21%; in experiment [20] it was 5.34%.

Regarding `Fc1ccc(-c2ncn(C3CCNCC3)c2-c2ccnc(Oc3ccc4c(c3)OCO4)n2)cc1`, the inhibition in experiment [1] amounted to 2.04%; in [2], 1.04%; in [3], 0.93%; in experiment [4], 2.21%; in [5], 0.23%; in experiment [6], 3.88%. The inhibition in [7] was 0.51%; in [8], 2.27%; in experiment [9] it was 9.41%; in experiment [10], 2.9%; in experiment [11] it was -2.57%; in experiment [12] it was 9.23%. Besides, the inhibition in [13] is 0.96%; in experiment [14], 2.94%; in experiment [15] it was -2.64%; in experiment [16] it was -3.44%; in experiment [17], 3.63%; in experiment [18], 4.53%. Besides, the inhibition in experiment [19] turned out to be 2.58%; in experiment [20] it was 5.14%.

Consider `COc1cc2ncn(-c3cc(OCCc4ccccc4)c(C(N)=O)s3)c2cc1OC`, for which the inhibition in experiment [1] is 0.55%; in experiment [2], 0.01%; in [3], 1.52%; in experiment [4] it was 0.89%; in [5], 1.12%; in experiment [6], -0.88%. In addition, the inhibition is -2.45% in experiment [7]; -0.33% in [8]; 2.29% in experiment [9]; 2.5% in experiment [10]; 1.17% in experiment [11]; 2.94% in experiment [12]. Also, the inhibition in [13] stood at 1.02%; in experiment [14], 1.01%; in experiment [15], 1.83%; in experiment [16], 0.4%; in experiment [17], 0.49%; in experiment [18], 0.9%. The inhibition in experiment [19] is 1.13%; in experiment [20] it was 0.05%.
